An excerpt weighted towards active compounds, which were near 12% of everything screened.
BAZ2B block: BAZ2B (human) inhibition; Q9UIF8; AlphaScreen BAZ2B-H3K14Ac peptide displacement; Potency, µM (top dose mostly 114 µM), actives largely listed as inhibitors; 360,000 compounds, 4.4% hits; AID 504333; also: nearly all actives have a fitted effect of over 60% in size
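BAZ2B 50 nM plus b-H3(5-23)K14Ac 50 nM, PBS pH 7.4/0.01% Tween-20, 30 min RT; compound added (max 110 uM), 30 min RT; streptavidin donor/Ni-chelate acceptor beads 10 ug/mL final, 20 min dark; AlphaScreen read.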
Sfp inh: Sfp phosphopantetheinyl transferase inhibition; Q9F4F7; Biochemical Sfp PPTase activity, qHTS; Potency, µM, hits mostly inhibitors; 310,000 compounds, 3.5% hits;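 also: the enzyme is Sfp with the accession as filed and its product quenches rhodamine fluorescence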
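Reaction rates are the 30-min fluorescence difference (ex 525, em 598 nm) in wells containing 15 nM Sfp, 5 uM rhodamine-CoA and 12.5 uM BHQ-2-YbbR at pH 7.6 with 10 mM MgCl2.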
HP1b binding inh: inhibitors of HP1-beta chromodomain binding to methylated histone tails; P83916; Potency, µM (series often up to 114 µM), actives largely listed as inhibitors; 390,000 compounds, 0.56% hits; AlphaScreen HP1-beta / biotin-H3K9me3 peptide binding; also: nearly all actives have a fitted effect of over 70% in size
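HP1-beta protein (50 nM final) preincubated 30 min at room temperature with biotinylated H3(1-18)K9me3 peptide (50 nM) in PBS pH 7.4, 0.01% Tween-20, then compound added for 30 min. AlphaScreen streptavidin donor/nickel chelate acceptor beads (10 ug/mL final), 30 min dark, luminescence read.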
L3MBTL1 block: blocks human L3MBTL1 | AlphaScreen L3MBTL1–H3K9me1 peptide binding | 230,000 compounds, 0.66% hits | Potency, µM (doses to about 57.1 µM), actives largely listed as inhibitors | AID 485360 | Q9Y468; also: nearly all actives have a fitted effect of over 60% in size
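First, the protein-peptide complex forms for 30 min at room temperature (L3MBTL1 50 nM, biotinylated H3K9me1 peptide 75 nM). Next, compounds are pin-transferred and incubated 30 min. Finally, AlphaScreen beads are added and read after 30 min.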
G9a block: inhibitors of human histone lysine methyltransferase G9a; 350,000 compounds, 8.8% hits; Q96KQ7; Potency, µM (titrated, usually from 102 µM), actives largely listed as inhibitors; G9a H3K9 monomethylation, AlphaScreen, 2 h; AID 504332; also: nearly all actives have a fitted effect of over 75% in size
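G9a (20 nM) preincubated 15 min RT with compounds, then 500 nM biotinylated H3K9 peptide and 20 uM SAM added; 2 h RT reaction. Monomethyl-H3K9 product detected by AlphaScreen with anti-H3K9me1 antibody, streptavidin donor and anti-rabbit IgG acceptor beads.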
JMJD2A Tudor inh: blocks the human JMJD2A Tudor domain; 390,000 compounds, 4.4% hits; AlphaScreen JMJD2A-Tudor / H3K4me3 peptide binding; Potency, µM (series often up to 114 µM), most hits filed as inhibitors; O75164; also: nearly all actives have a fitted effect of over 50% in size
Target sequence (O75164 whole entry, looked up, the tested form may be a part): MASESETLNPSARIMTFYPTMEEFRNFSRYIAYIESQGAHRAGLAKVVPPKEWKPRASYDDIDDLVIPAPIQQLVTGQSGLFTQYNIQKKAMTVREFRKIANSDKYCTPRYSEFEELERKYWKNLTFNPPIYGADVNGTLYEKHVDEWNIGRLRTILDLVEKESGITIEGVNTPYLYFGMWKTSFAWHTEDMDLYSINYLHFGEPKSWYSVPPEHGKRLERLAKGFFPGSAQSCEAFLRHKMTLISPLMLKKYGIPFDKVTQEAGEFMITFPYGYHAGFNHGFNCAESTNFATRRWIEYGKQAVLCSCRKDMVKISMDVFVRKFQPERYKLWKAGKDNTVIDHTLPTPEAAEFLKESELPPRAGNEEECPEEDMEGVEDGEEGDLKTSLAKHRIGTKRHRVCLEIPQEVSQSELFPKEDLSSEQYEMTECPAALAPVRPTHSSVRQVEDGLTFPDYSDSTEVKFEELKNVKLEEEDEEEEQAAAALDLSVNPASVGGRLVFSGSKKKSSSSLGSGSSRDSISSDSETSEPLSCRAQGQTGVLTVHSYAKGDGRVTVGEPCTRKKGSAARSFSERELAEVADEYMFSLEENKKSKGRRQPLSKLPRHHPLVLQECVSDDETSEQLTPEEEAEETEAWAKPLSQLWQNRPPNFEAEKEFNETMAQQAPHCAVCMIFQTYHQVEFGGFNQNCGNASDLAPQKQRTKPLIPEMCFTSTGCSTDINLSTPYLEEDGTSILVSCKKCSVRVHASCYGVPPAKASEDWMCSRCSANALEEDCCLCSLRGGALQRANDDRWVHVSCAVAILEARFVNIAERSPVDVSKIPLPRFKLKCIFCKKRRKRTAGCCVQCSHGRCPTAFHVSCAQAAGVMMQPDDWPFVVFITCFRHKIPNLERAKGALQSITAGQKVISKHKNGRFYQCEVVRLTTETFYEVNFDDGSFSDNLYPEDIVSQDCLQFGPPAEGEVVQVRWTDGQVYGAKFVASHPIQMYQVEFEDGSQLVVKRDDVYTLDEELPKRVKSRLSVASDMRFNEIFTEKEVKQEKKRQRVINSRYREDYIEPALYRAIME
A number is an active result; i = inactive; ? = inconclusive; nt = no result given; ! = not confirmed by another sample; [ ] = dose if it differs, or a comment. Calls follow the shape of the dose curve; as a rule, active = well fitted curve in the direction sought with a large enough effect; inconclusive = small, poorly fitted or top-dose-only effect, or another doubt; inactive = no such curve, though single readings can be large; an effect the other way counts as inactive or inconclusive.

SMILES	BAZ2B block	Sfp inh	HP1b binding inh	L3MBTL1 block	G9a block	JMJD2A Tudor inh
CS(=O)(=O)Nc1ccc(C(=O)NCCSCc2ccco2)cc1	i	i	i	?	i	i
CCN1C(=NCCN2CCOCC2)N[C@@H](c2ccccc2)C(C(=O)OC)=C1C	?	i	i	i	50µM!	?
N#Cc1nc(COc2ccccc2)oc1N1CCCCC1	?	i	?	i	?	?
O=C(N/N=C/c1ccco1)C1CC1	i	i	i	i	i	i
COC(=O)N=Nc1c(O)n(Cc2ccccc2)c2ccccc12	i	i	i	i	i	i
O=C(CSc1ncnc2sccc12)Nc1ccc(S(=O)(=O)N2CCOCC2)cc1	i	nt	i	i	45µM	i
CCc1ccc(NC(=O)Cn2c(=O)n(CCCCC(=O)NCCc3ccccc3)c(=O)c3ccccc32)cc1	i	nt	i	nt	i	i
Cc1cc(C(=O)COC(=O)c2ccc(Cl)c(S(N)(=O)=O)c2)c(C)n1C1CC1	?	nt	?	?	50µM	?
COC(=O)c1ccc(C2/C(=C(/O)c3ccc(Cl)cc3)C(=O)C(=O)N2C2CCS(=O)(=O)C2)cc1 (centres undefined)	?	i	i	nt	44.7µM	89.1µM
O=[N+]([O-])c1cc(Cl)cc(C2=NCCN2)c1	i	i	i	nt	35.5µM	i
Cc1c(Cl)cccc1NC(=O)CNC(=O)CCCc1nc2ccccc2c(=O)[nH]1	i	nt	i	i	45µM	i
Cc1[nH]n(C(N)=S)c(=O)c1N=Nc1ccc([N+](=O)[O-])cc1Cl	28.2µM	i	?	nt	25.1µM	?
CC1CCCCN1c1nnc(NC(=O)Nc2ccccc2F)s1 (centres undefined)	i	nt	i	nt	?	i
CC[C@H](C)[C@H](NC(=O)[C@H](Cc1ccc(O)cc1)NC(=O)[C@H](Cc1cnc[nH]1)NC(=O)[C@H](CCCNC(=N)N)NC(=O)[C@H](CC(C)C)NC(=O)[C@H](C)NC(=O)[C@H](CO)NC(=O)[C@H](Cc1ccc(O)cc1)NC(=O)[C@H](Cc1ccc(O)cc1)NC(=O)[C@H](CCCNC(=N)N)NC(=O)[C@H](C)NC(=O)[C@H](CC(C)C)NC(=O)[C@H](CC(=O)O)NC(=O)[C@H](CCC(=O)O)NC(=O)[C@H](C)NC(=O)[C@@H]1CCCN1C(=O)[C@H](C)NC(=O)[C@H](CC(=O)O)NC(=O)[C@H](CCC(=O)O)NC(=O)CNC(=O)[C@@H]1CCCN1C(=O)[C@H](CC(N)=O)NC(=O)[C@H](CC(=O)O)NC(=O)[C@@H]1CCCN1C(=O)[C@H](CCCCN)NC(=O)[C@H](CO)NC(=O)[C@@H]1CCCN1C(=O)[C@@H](N)Cc1ccc(O)cc1)C(=O)N[C@@H](CC(N)=O)C(=O)N[C@@H](CC(C)C)C(=O)N[C@H](C(=O)N[C@H](C(=O)N[C@@H](CCCNC(=N)N)C(=O)N[C@@H](CCC(N)=O)C(=O)N[C@@H](CCCNC(=N)N)C(=O)N[C@@H](Cc1ccc(O)cc1)C(N)=O)[C@@H](C)O)[C@@H](C)CC	nt	i	nt	nt	nt	nt
Clc1cc(Cl)c(OCC#CI)cc1Cl	nt	79.4µM	nt	nt	i[12.7 µM]	nt
COc1cccc2c1-c1c(O)cccc1C2=O	i	i	i	i	i	i
CC1C(=O)N2CCCc3cc(NC(=O)C(=O)NCCc4c[nH]c5ccccc45)cc1c32 (centres undefined)	i	nt	i	i	28.2µM	?
CCCS(=O)(=O)c1c(S(=O)(=O)CCC)c2c(N)cccn2c1C(=O)c1ccc(OC)cc1	?	i	i	i	nt	?
CCOC(=O)c1ccc(-n2c(CC)nc3ccccc3c2=O)cc1	i	i	nt	i	i	nt
CCOC(=O)c1c(NC(=O)CSc2nnc(-c3ccco3)o2)sc(C)c1C	i	50µM	i	i	i	i
CC(=O)N1CCC2(CC1)CCN(C(=O)Nc1cccc(F)c1)CC2	nt	i	nt	nt	i[12.7 µM]	nt
CCOc1ccc2nc(N3CCCC(C(=O)Nc4ccc(OC)cc4)C3)sc2c1 (centres undefined)	i	nt	i	nt	i	i
Cc1ccc(Nc2nc(C#N)nc(NC3CCCC3)n2)cc1	nt	nt	nt	nt	nt	i
CN(Cc1ccccc1)c1ccc(-c2nc(-c3ccncc3)no2)cc1[N+](=O)[O-]	i	nt	i	nt	i	i
Cc1cccnc1NC(=O)CCc1c[nH]c2ccccc12	i	i	i	nt	i	i
SMILES	BAZ2B block	Sfp inh	HP1b binding inh	L3MBTL1 block	G9a block	JMJD2A Tudor inh
COC(=O)c1ccc(NC(=S)NNC(=O)CC(C)C)cc1	i	45µM	i	i	10µM	i
COc1cccc(CNC(=O)C2CCCCN2S(=O)(=O)c2ccc(F)cc2)c1 (centres undefined)	i	nt	i	nt	i	i
C/C(=N/NS(=O)(=O)c1ccc(Cl)cc1)c1cccc(O)c1	i	i	i	i	i	i
C=CCSC[C@@H]1Nc2cc(Cl)c(S(N)(=O)=O)cc2S(=O)(=O)N1	nt	i	nt	nt	i[21.5 µM]	nt
CCOC(=O)c1cc2occc2n1CC(=O)N1CCCc2ccccc21	79.4µM	79.4µM	i	i	?	?
CC(C)CN1CCCC2(CCN(C(=O)c3cc(C(F)(F)F)cc(C(F)(F)F)c3)CC2)C1	nt	i	nt	nt	i[12.7 µM]	nt
COc1cc(C2C(C(C)=O)=C(O)C(=O)N2c2ccc(Br)cn2)ccc1O (centres undefined)	?	i	i	i	i[0.0925 µM]	89.1µM
Cc1ccc(NC(=O)c2sc(-n3nc(C)c(Cc4ccc5c(c4)OCO5)c3C)nc2C)cc1Cl	i	nt	nt	nt	i	i
O=C(O)CN1C(=O)/C(=C\c2cc(Br)ccc2OCc2ccc([N+](=O)[O-])cc2)SC1=S	45µM	?	i	nt	20µM	56µM
Cc1ccc(NC(=O)c2cc(-c3ccco3)on2)cc1C	?	?	i	i	50µM	i
O=C(c1cccc(Br)c1)N1CCCc2ccccc21	i	i	i	i	nt	i
Oc1c(N=NC(=S)Nc2ccccc2F)c2ccccc2n1Cc1ccccc1Cl	?	i	?	nt	18µM	4µM
CCS(=O)(=O)Nc1cccc(C2=NN(S(=O)(=O)c3ccc(F)cc3)C(c3cccs3)C2)c1 (centres undefined)	i	i	i	i	i	i
CCOc1ccccc1NC(=O)c1ccc(S(=O)(=O)N2CCOCC2)cc1	i	i	i	i	i	i
O=[N+]([O-])c1ccc(Nc2ccccc2)c2nonc12	39.8µM	i	?	nt	44.7µM	56.2µM

Source: PubChem BioAssay
